“And” between values parts separate entries of the source, which are not always exact repeats. Identical values can stand only once. Inconclusive results are not listed. A call without a number means that no potency is given here. A structure can be active in one record and inactive in another. The source made the active and inactive calls. Calls come from the whole dose curve; as a rule, active = well fitted curve in the direction sought with a large enough effect in the repeat runs; inconclusive = weak or mixed curves; inactive = no such curve, though single readings can be large; an effect the other way counts as inactive or inconclusive.
What was measured:
[1] = target: Cytochrome P450 1A2 (Homo sapiens) (UniProt P05177); assay: Cytochrome P450 Family 1 Subfamily A Member 2 (CYP1A2) small molecule antagonists: luciferase reporter qHTS assay (AID 1671199); for activity change, negative = inhibition: series mostly up to about 120 µM
Cytochrome P450 1A2 (Homo sapiens), sequence (P05177 whole entry, looked up): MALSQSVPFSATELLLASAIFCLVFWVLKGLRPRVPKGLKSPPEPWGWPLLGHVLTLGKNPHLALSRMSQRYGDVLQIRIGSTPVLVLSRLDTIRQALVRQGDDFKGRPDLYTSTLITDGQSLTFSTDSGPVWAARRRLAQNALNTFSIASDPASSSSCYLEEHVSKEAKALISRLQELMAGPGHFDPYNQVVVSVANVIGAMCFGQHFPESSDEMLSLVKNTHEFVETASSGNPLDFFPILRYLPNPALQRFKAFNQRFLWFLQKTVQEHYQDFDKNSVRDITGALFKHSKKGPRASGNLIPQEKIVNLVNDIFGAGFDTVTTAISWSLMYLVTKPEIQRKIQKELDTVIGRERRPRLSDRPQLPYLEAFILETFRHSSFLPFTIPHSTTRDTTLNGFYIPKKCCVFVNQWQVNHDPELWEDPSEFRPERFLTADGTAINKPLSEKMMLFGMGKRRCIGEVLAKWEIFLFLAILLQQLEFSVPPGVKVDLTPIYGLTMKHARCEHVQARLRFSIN
Outline: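 Luminescence from luciferin formed by CYP1A2 from a proluciferin substrate, read 20 min after detection reagent. Compound was pre-incubated 10 min with enzyme-substrate, and reaction started with NADPH regeneration solution for 1 h at room temperature; furafylline control.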

[2] = target: Voltage-gated inwardly rectifying potassium channel KCNH2 (Homo sapiens) (UniProt Q12809); assay: Human Ether-a-go-go-Related Gene (hERG) channel small molecule antagonists: fluorescence cell-based qHTS assay (AID 1671200);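 for activity change, negative = inhibition: hERG-expressing U2OS cells given a thallium stimulus after FluxOR II dye loading; series mostly up to about 77 µM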
Voltage-gated inwardly rectifying potassium channel KCNH2 (Homo sapiens), sequence (Q12809 whole entry, looked up): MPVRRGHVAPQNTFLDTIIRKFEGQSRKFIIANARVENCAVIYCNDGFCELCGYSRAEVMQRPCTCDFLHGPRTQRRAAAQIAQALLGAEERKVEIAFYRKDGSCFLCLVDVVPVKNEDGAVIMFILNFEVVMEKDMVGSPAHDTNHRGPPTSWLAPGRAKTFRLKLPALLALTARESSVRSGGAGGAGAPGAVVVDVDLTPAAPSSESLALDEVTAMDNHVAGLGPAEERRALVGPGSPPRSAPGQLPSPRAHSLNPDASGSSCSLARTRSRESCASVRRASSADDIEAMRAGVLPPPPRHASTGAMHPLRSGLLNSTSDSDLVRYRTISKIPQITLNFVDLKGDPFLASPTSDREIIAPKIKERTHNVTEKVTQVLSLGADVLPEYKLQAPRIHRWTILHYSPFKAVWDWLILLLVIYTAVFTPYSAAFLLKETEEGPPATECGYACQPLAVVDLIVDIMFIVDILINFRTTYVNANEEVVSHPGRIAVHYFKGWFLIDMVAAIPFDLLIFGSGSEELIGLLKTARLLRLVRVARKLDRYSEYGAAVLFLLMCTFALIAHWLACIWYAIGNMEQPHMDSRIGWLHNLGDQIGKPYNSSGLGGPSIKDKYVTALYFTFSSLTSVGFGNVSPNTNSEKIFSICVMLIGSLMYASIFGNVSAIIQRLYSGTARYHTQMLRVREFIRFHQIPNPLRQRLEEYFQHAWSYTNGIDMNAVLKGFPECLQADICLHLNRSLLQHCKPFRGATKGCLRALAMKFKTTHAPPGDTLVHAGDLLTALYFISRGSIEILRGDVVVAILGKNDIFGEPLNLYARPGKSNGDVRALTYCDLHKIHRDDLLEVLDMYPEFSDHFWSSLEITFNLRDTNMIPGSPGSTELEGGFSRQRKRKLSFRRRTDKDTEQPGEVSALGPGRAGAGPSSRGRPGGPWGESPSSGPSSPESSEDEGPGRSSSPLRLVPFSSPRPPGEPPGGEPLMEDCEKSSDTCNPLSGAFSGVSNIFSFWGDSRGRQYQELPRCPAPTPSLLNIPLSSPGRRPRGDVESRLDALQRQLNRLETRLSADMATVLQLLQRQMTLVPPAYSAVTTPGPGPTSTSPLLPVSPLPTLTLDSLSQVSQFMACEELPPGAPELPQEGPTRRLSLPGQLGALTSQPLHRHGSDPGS
Outline: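 Thallium served as the potassium surrogate; its influx into dye-loaded U2OS cells carrying the channel was measured by fluorescence over 2 min.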

[3] = target: Cytochrome P450 3A4 (Homo sapiens) (UniProt P08684); assay: Cytochrome P450 Family 3 Subfamily A Member 4 (CYP3A4) small molecule antagonists: luciferase reporter qHTS assay (AID 1671201); for activity change, negative = inhibition: series mostly up to about 120 µM
Cytochrome P450 3A4 (Homo sapiens), sequence (P08684 whole entry, looked up): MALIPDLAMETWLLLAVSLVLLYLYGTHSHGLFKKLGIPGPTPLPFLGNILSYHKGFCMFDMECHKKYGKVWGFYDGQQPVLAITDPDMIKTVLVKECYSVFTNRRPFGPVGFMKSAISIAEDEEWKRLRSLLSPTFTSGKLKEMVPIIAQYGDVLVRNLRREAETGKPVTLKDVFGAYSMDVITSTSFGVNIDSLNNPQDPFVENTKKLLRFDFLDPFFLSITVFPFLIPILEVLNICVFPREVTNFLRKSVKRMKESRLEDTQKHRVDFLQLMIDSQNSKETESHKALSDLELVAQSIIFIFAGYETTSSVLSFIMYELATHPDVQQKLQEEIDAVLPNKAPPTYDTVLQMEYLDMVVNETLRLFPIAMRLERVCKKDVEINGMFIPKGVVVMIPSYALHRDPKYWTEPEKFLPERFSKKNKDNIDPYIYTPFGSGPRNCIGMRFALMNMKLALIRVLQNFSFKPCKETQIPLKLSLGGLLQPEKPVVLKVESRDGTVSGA
Outline: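 Relative luminescence units after 20 min with luciferin detection reagent served as read-out. Beforehand, CYP3A4 turned over a proluciferin substrate for 1 h at room temperature with NADPH regeneration, following 10 min compound preincubation.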
Note: nearly all actives have a fitted effect of over 50% in size.
Potency is the fitted concentration of half-maximal effect.

C=CC(=O)OCC(O)COc1ccccc1 (configuration not stated)
Potency [1]: 35.6 µM (active) | Potency [2]: inactive | Potency [3]: inactive

Cc1c(C(=O)O)cccc1[N+](=O)[O-]
Potency [1]: inactive | Potency [2]: inactive | Potency [3]: inactive

CCN=c1cc2oc3cc(NCC)c(C)cc3c(-c3ccccc3C(=O)OCC)c-2cc1C
Potency [1]: inactive | Potency [2]: 2.45 µM (active) and 2.19 µM (active) | Potency [3]: 999 nM (active) and 2 µM (active)

c1cc2c3c(c1)ccc1cccc(c13)C2
Potency [1]: 3.63 µM (active) | Potency [2]: inactive | Potency [3]: inactive

CO[Si](CCC1CCC2OC2C1)(OC)OC (configuration not stated)
Potency [1]: inactive | Potency [2]: inactive | Potency [3]: inactive

CCOC(=O)COc1ccc(C)cc1
Potency [1]: 39.9 µM (active) | Potency [2]: inactive | Potency [3]: inactive

O=S(=O)(O)CCCN1CCOCC1
Potency [1]: inactive | Potency [2]: inactive | Potency [3]: inactive

Cc1cc(=O)[nH]c(=O)[nH]1
Potency [1]: inactive | Potency [2]: inactive | Potency [3]: inactive

Oc1ccc(-c2ccccc2)c(Cl)c1
Potency [1]: 12.6 µM (active) | Potency [2]: inactive | Potency [3]: inactive

CC[N+](CC)(CC)Cc1ccccc1
Potency [1]: inactive | Potency [2]: inactive | Potency [3]: inactive

O=S(=O)(O)c1cc(S(=O)(=O)O)c2ccc3c(S(=O)(=O)O)cc(S(=O)(=O)O)c4ccc1c2c43
activity change, negative = inhibition [1]: -17.6% [at 23.6 µM] (inactive) | activity change, negative = inhibition [2]: 2.85% [at 15.8 µM] (inactive) | activity change, negative = inhibition [3]: 10.6% [at 23.6 µM] (inactive)

OCCCS
Potency [1]: inactive | Potency [2]: inactive | Potency [3]: inactive

CCCCCCCCC(C)=O
Potency [1]: inactive | Potency [2]: inactive | Potency [3]: inactive

CCCCCCCCCCCCCCCC
Potency [1]: inactive | Potency [2]: inactive | Potency [3]: inactive

C=C(C)CCCC
Potency [1]: inactive | Potency [2]: inactive | Potency [3]: inactive

CC1CCCCC1
Potency [1]: 63.3 µM (active) | Potency [2]: inactive | Potency [3]: inactive

CCOC(=O)CN
Potency [1]: inactive | Potency [2]: inactive | Potency [3]: inactive

CC1(C)C(=O)N(Br)C(=O)N1Br
Potency [1]: inactive | Potency [2]: inactive | Potency [3]: inactive

CNC(=S)NN
Potency [1]: 39.9 µM (active) | Potency [2]: inactive | Potency [3]: inactive

CN(C)CCCN1c2ccccc2Sc2ccc(C(F)(F)F)cc21
Potency [1]: 3.63 µM (active) | Potency [2]: 2.68 µM (active) | Potency [3]: inactive

CCCCCCCCCCOCC(O)CN (configuration not stated)
Potency [1]: 2.88 µM (active) | Potency [2]: 23.9 µM (active) | Potency [3]: inactive

CCC(=O)CC(C)CC (configuration not stated)
activity change, negative = inhibition [1]: -14.4% [at 0.435 µM] (inactive) | activity change, negative = inhibition [2]: 2.31% [at 0.29 µM] (inactive) | activity change, negative = inhibition [3]: -0.0732% [at 0.435 µM] (inactive)

c1ccc2c(c1)CCC2
Potency [1]: inactive | Potency [2]: inactive | Potency [3]: inactive

Cc1ccc(O)cn1
Potency [1]: inactive | Potency [2]: inactive | Potency [3]: inactive

CCCCCCCCCCCCN(CCO)CCO
Potency [1]: 11.2 µM (active) | Potency [2]: 7.73 µM (active) | Potency [3]: inactive

CC(C)=CC1CC(C)CCO1 (configuration not stated)
Potency [1]: inactive | Potency [2]: inactive | Potency [3]: inactive

O=C1c2c(O)ccc([N+](=O)[O-])c2C(=O)c2c([N+](=O)[O-])ccc(O)c21
Potency [1]: 7.03 µM (active) | Potency [2]: inactive | Potency [3]: 12.5 µM (active)

CCCCC(CC)COC(=O)c1ccc(O)cc1 (configuration not stated)
Potency [1]: 31.6 µM (active) and 35.6 µM (active) | Potency [3]: 70.7 µM (active)

CCCOc1sc(C(=O)N2CCC(c3cc(CN)ccc3F)CC2)c(C)c1Br
Potency [1]: 73 µM (active) | Potency [2]: 5.65 µM (active) | Potency [3]: 10.3 µM (active)

O=C1NC2CCCCN2C12CCN(CCCN1c3ccccc3CCc3ccc(Cl)cc31)CC2 (configuration not stated)
Potency [1]: inactive | Potency [2]: 0.756 µM (active) | Potency [3]: inactive

CC(=O)OC(OC(C)=O)c1ccc([N+](=O)[O-])o1
Potency [1]: 45.6 µM (active) | Potency [2]: inactive | Potency [3]: inactive

CCCC(=O)OCC(COC(=O)CCC)OC(=O)CCC
Potency [1]: 28.3 µM (active) | Potency [2]: inactive | Potency [3]: inactive

CN1CN(C)CN(C)C1
Potency [1]: inactive | Potency [2]: inactive | Potency [3]: inactive

CC(C)(c1cc(Br)c(O)c(Br)c1)c1cc(Br)c(O)c(Br)c1
Potency [1]: inactive | Potency [2]: inactive | Potency [3]: 56.2 µM (active) and inactive

O=C1NCN(c2ccccc2)C12CCN(CCCC(c1ccc(F)cc1)c1ccc(F)cc1)CC2
Potency [1]: inactive | Potency [2]: 0.19 µM (active) | Potency [3]: inactive

CCCCCCC(C)Nc1ccc(Nc2ccccc2)cc1 (configuration not stated)
Potency [1]: 22.4 µM (active) | Potency [3]: 35.6 µM (active)

Clc1cc(Cl)c(-c2c(Cl)c(Cl)cc(Cl)c2Cl)cc1Cl
Potency [1]: inactive | Potency [2]: inactive | Potency [3]: inactive

O=C(c1ccccc1)c1cc(Cl)ccc1O
Potency [1]: 12 µM (active) | Potency [3]: inactive

CC(C)CCOCCC(C)C
Potency [1]: inactive | Potency [2]: inactive | Potency [3]: inactive

Cc1cccc(N(C)C)c1
Potency [1]: inactive | Potency [2]: inactive | Potency [3]: inactive

c1ccc(Sc2ccccc2)cc1
Potency [1]: 31.7 µM (active) | Potency [3]: inactive

COc1cccc(OC)c1O
Potency [1]: 35.6 µM (active) | Potency [2]: inactive | Potency [3]: inactive
